Hits are enriched below; roughly 12% of the tested compounds scored in any of these assays.
Sfp PPTase inh: qHTS Assay for Inhibitors of Bacillus subtilis Sfp phosphopantetheinyl transferase (PPTase) | 310,000 tested, 3.5% active | Potency, µM, for inactives: largest response in the series, negative = inhibition, usual class: inhibitors | AID 1490, 2009 | Biochemical Sfp PPTase activity, qHTS;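 also: the enzyme is Sfp with the accession as filed and its product quenches rhodamine fluorescence; 0% = enzyme reaction without inhibitor and -100% = no enzyme wells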
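Fluorescence-quenching assay with 15 nM Sfp, 5 uM rhodamine-CoA and 12.5 uM BHQ-2-labelled ybbR peptide in pH 7.6 Hepes/MgCl2 buffer. Enzyme was pre-incubated with compound for 15 min at room temperature. Rate was taken from the 30-min fluorescence change (525/598 nm).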
HP1b binding inh: HTS for Inhibitors of HP1-beta Chromodomain Interactions with Methylated Histone Tails. Chromobox protein homolog 1 (Homo sapiens), P83916. AlphaScreen HP1-beta / biotin-H3K9me3 peptide binding. Potency, µM (titrated, usually from 114 µM), without a hit: at the highest dose activity change, negative = inhibition, most hits filed as inhibitors. 390,000 tested, 0.56% active. AID 540317, 2011; also: nearly all actives have a fitted effect of over 70% in size
Target sequence (P83916 whole entry, looked up): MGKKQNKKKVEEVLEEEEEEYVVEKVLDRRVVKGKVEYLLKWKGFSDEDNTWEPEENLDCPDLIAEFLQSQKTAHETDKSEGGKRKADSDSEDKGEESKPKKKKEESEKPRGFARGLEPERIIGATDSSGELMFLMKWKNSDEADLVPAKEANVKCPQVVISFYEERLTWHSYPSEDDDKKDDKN
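Compound inhibition of the preformed complex between 50 nM HP1-beta and 50 nM biotinylated H3K9me3 peptide was read by AlphaScreen. Buffer was PBS pH 7.4 with 0.01% Tween-20. Incubations ran 30 min at room temperature, with 10 ug/mL donor/acceptor beads.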
G9a inh: qHTS Assay for Inhibitors of Histone Lysine Methyltransferase G9a; Histone-lysine N-methyltransferase EHMT2 (Homo sapiens), Q96KQ7; G9a H3K9 monomethylation, AlphaScreen, 2 h; Potency, µM (doses to about 102 µM), for the others: at the highest dose activity, negative = inhibition, hits mostly inhibitors; 350,000 tested, 8.8% active; AID 504332, 2011; also: % is scaled to controls: 0 for no effect and ±100 for the full control effect; nearly all actives have a fitted effect of over 75% in size
Target sequence (Q96KQ7 913-1193 limits assumed): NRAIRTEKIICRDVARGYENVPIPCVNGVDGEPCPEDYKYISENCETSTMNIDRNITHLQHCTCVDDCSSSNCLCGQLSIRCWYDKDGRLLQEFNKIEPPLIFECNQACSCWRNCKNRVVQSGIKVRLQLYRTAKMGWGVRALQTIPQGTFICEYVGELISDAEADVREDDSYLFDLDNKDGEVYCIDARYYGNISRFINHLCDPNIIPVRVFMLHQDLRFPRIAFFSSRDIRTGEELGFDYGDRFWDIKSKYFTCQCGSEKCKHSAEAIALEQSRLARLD
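Chemiluminescent proximity detection of H3K9 monomethylation, read after 10 min bead incubation in the dark. Reaction: 20 nM G9a, 500 nM biotin-H3K9 peptide, 20 uM SAM cofactor, 2 h, room temperature, following 15 min enzyme-compound preincubation.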
JMJD2A Tudor: qHTS Assay for Inhibitors of JMJD2A-Tudor Domain | Potency, µM (highest dose often 114 µM), for inactives: at the highest dose activity change, negative = inhibition, usual class: inhibitors | 390,000 tested, 4.4% active | Lysine-specific demethylase 4A (Homo sapiens), O75164 | AlphaScreen JMJD2A-Tudor / H3K4me3 peptide binding; also: % is scaled to controls: 0 for no effect and ±100 for the full control effect; nearly all actives have a fitted effect of over 50% in size
PLK1 PBD inh: qHTS for Inhibitors of PLK1-PDB (polo-like kinase 1 - polo-box domain): Primary Screen; Serine/threonine-protein kinase PLK1 (Homo sapiens), P53350; Plk1 PBD binding of FITC phosphopeptide, fluorescence polarization; Potency, µM, inactives show max response, negative = inhibition, hits mostly inhibitors; 360,000 tested, 2.8% active; AID 720504, 2013; also: series mostly up to about 57 µM; % is scaled to controls: 0 for no effect and ±100 for the full control effect; nearly all actives have a fitted effect of over 65% in size
BAZ2B inh: qHTS Assay for Inhibitors of BAZ2B | AlphaScreen BAZ2B-H3K14Ac peptide displacement | 360,000 tested, 4.4% active | Potency, µM (doses to about 114 µM), inactives show at the highest dose activity change, negative = inhibition, hits mostly inhibitors | AID 504333, 2011; also: % is scaled to controls: 0 for no effect and ±100 for the full control effect; nearly all actives have a fitted effect of over 60% in size
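Complex of BAZ2B and biotin-H3K14Ac (50 nM apiece) forms over 30 min at RT, then faces library compounds up to 110 uM for another 30 min; AlphaScreen beads added, 20 min dark incubation, luminescence read.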
Starred values were filed as active, the others as inactive; ? = inconclusive; nt = no result shown; [ ] = dose if it differs, or a comment. Calls follow the shape of the dose curve; as a rule, active = well fitted curve in the direction sought with a large enough effect; inconclusive = small, poorly fitted or top-dose-only effect, or another doubt; inactive = no such curve, though single readings can be large; an effect the other way counts as inactive or inconclusive. Potency is read from the fitted curve at half-maximal effect.

SMILES	Sfp PPTase inh	HP1b binding inh	G9a inh	JMJD2A Tudor	PLK1 PBD inh	BAZ2B inh
CCOC(=O)c1c(NC(=O)c2ccccc2Br)sc2c1CCc1ccccc1-2	40µM*	-4%	1.4µM*	-13%	6.7µM*	9%
Cc1c(C)n(C)c2ccc(C(=O)Nc3cccc4ccccc34)cc12	-11%	?	50µM*	?	-2%	?
CCN1CCN(C(=O)NCc2ccccc2)CC1	-9%	?	22µM*	1.6µM*	5%	-3%
CNC(=S)Nc1cccc(S(=O)(=O)NC2=NCCC2)c1	-22%	23%	50µM*	-1%	-2%	nt
CC(C)(C)N=C1NN=C(c2ccc(S(=O)(=O)N3CCCCC3)cc2)CS1	nt	12%	35µM*	-28%	-12%	-36%
COc1ccc(/C=C2\SC(=S)N(NS(=O)(=O)c3ccccc3)C2=O)c(OC)c1	?	6%	?	-26%	?	-21%
CCOCCn1c(SCc2ccc(F)cc2)nc2c1c(=O)[nH]c(=O)n2C	0%	28%	?	-12%	-3%	11%
O=C(c1cccc2nc3ccccc3nc12)N1CCOCC1	13%	-13%	6%[12.7 µM]	79µM*	?	-9%
O=C(c1cc(-c2ccco2)nn1-c1cccc(Cl)c1)N1CCCCC1	8.9µM*	?	3.2µM*	25µM*	27µM*	?
CC(C)(C)c1ccc(C(=O)N/C(=C\c2ccco2)C(=O)O)cc1	-9%	49%	?	-3%	-11%	-34%
COC(=O)CNC(c1ccccc1)c1cc(Br)ccc1NC(=O)CNC(=O)OCc1ccccc1 (centres undefined)	2%	24%	5%[59 µM]	-10%[57.1 µM]	-4%	-12%
Cc1ccc(C)c(N2CCN(Cc3nnnn3C3CCCCC3)CC2)c1	79µM*	24%	-49%[59 µM]	-20%	2%	-3%
Cc1cc(C)c(OCCCCN2CCC(C)CC2)c(Br)c1	-3%	?	-47%	5µM*	-5%	?
c1ccc(Nc2nc(-c3ccccc3)c(-c3ccccc3)s2)cc1	nt	64%	nt	-22%	nt	nt
Cc1ccccc1CN1CCc2nc(Nc3ccc4c(c3)OCCO4)ncc2C1	nt	-11%	?	35µM*	nt	22µM*
N#Cc1cccc(-c2nc3cnc(Nc4ccccc4)nc3n(C[C@H]3CCCO3)c2=O)c1	23%	nt	0%[12.7 µM]	nt	nt	nt
Cc1ccc(S(=O)(=O)CC(O)COc2ccc(C#N)cc2)cc1 (centres undefined)	6%	6%	23%[59 µM]	-11%	-2%	4%
Cc1nc(N2N=C(c3ccc(Cl)cc3)CC2c2ccco2)sc1C(=O)N(C)C (centres undefined)	25µM*	95%	-3%	16%	-14%	15%
CCCCCC(=O)N1C[C@H](n2cc(C3CC3)nn2)[C@@H](O)C[C@@H]1c1ccccc1	nt	nt	nt	nt	1%	nt
Cc1ccc(C2NC(=O)c3c(sc4c3CCN(C)C4)N2)o1 (centres undefined)	?	13%	26%[59 µM]	-32%	-7%	4%
Cc1cc(=O)n2cn[nH]c2n1	nt	18%	nt	-6%	3%	nt
CC(=O)CC1(O)C(=O)N(Cc2ccccc2)c2ccccc21 (centres undefined)	10%	?	12%	-32%[57.1 µM]	27µM*	5%
Cc1ccc(-c2onc(C)c2C)cc1S(=O)(=O)N1CCC(C)CC1	nt	97%	12%[59 µM]	14%	nt	31%
O=C(c1ccccc1Cl)N1CCC(N2CCC(C(=O)N3CCCC3)CC2)CC1	-13%	15%	6%	-23%	?	-6%[57.1 µM]

Source: PubChem BioAssay
